From PubChem BioAssay (NCATS)
Results filed as inconclusive are left out. Active and inactive are the calls of the source. The call rests on the fitted dose curve; in most records, active means well fitted cell-killing curve with a large enough effect; inconclusive means small, poorly fitted or top-dose-only effect; inactive means no such curve, though single readings can be large or run the other way.

Experiment: qHTS of pediatric cancer cell lines to identify multiple opportunities for drug repurposing: Primary screen for NB-EBc1 cells (AID 1347095)
Conditions: NB-EBc1 neuroblastoma viability, CellTiter-Glo luminescence, 48 h; series mostly up to 46 µM; activity change, negative = cytotoxic: at the top concentration
From the text: Drug repurposing or repositioning has been offered as a strategy for drug development in oncology programs. This approach has special potential for childhood cancers and other rare or orphan diseases, where the expected return on new drug development has been a disincentive to pharmaceuticals. […] In this project we exploit the poly-pharmacology of drugs to discover new indications via phenotypic screening of a panel of 19 well-characterized cell lines derived from solid tumors seen in children and adolescents. The goal is to identify approved drugs with previously unrecognized anticancer properties that has the potential to reveal new mechanisms and biological processes involved in carcinogenesis or drug resistance. We employed a titration-based paradigm (quantitative high-throughput screening or qHTS), where all compounds were tested at multiple concentrations for their effect on cell viability. Concentration-response curves (CRCs) were derived directly from the primary screen, and both potency and efficacy values were used to identify compounds with robust bioactivity profiles. We screened the NIH Chemical Genomics Center (NCGC) Pharmaceutical Collection (NPC) and Mechanism Interrogation Plate (MIPE) small molecule collections of approved and investigational compounds against these cell lines; and measured metabolically active cells after 48 hours of compound treatment as a proxy for cell viability. […] Assay Submitter: Nathalia J. Martinez, National Center for Advancing Translational Sciences, National Institutes of Health, Rockville, MD, USA; email: natalia.martinez@nih.gov Shen, M et al. Quantitative high-throughput phenotypic screening of pediatric cancer cell lines identifies multiple opportunities for drug repurposing. Oncotarget 2017 Dec 19;9(4):4758-4772. PMID 29435139.
The cells were obtained from University of North Carolina (UNC), Pediatric Preclinical Testing Program (PPT), and Coriell Institute (CI). qHTS cell viability assay: Cells were assayed in growth media at a density of 500-1,000 cells/well. Five microliters of cells were dispensed into 1,536-well, white, solid-bottom, TC-treated plates (Greiner Bio One) using a multidrop dispenser and incubated at 37 degrees C, 5% CO2, under a humidified atmosphere for 5 hours. Twenty-three nanoliters of compounds and controls (neutral control DMSO or positive control bortezomib at final concentration of 2.3 µM) were subsequently transferred by Kalypsys pintool. For primary screens, the MIPE collection was tested at 11-point dilutions (final concentrations range from 0.78 nM to 46 µM) and the NPC collection at 8-point dilutions (final concentrations range from 0.59 nM to 46 µM). Compounds tested in follow-up screens were assayed at 11-point dilutions. Cells were incubated for 48 hours, followed by addition of 3 µL of CellTiter-Glo (Promega). After a 15 min incubation at room temperature, samples were analyzed for luminescence intensity using a ViewLux High-throughput CCD imager equipped with clear filters.
Potency means the concentration at half of the fitted maximal effect.

Q: For CC(C)(C)CC(C)(C)c1ccc(O)c(-n2nc3ccccc3n2)c1, which “activity change, negative = cytotoxic” value is on record?
A: -8.56% (inactive)

Q: Which “activity change, negative = cytotoxic” value does the source give for CCCCCCCCOc1ccc(C(=O)c2ccccc2)c(O)c1 here?
A: 12% (inactive)

Q: Which “activity change, negative = cytotoxic” value does the source give for CC(=O)O[C@H]1C[C@@H]2CC[C@@H]3[C@H](CC[C@@]4(C)[C@H]3C[C@H]([N+]3(C)CCCCC3)[C@@H]4OC(C)=O)[C@@]2(C)C[C@@H]1N1CCCCC1 here?
A: 25% (inactive)

Q: For O=C(NC1CCN(CCc2c[nH]c3ccccc23)CC1)c1ccccc1, which “activity change, negative = cytotoxic” value is on record?
A: -6% (inactive)

Q: Which “activity change, negative = cytotoxic” value does the source give for CC(=O)OCC1=C(C(=O)O)N2C(=O)[C@@H](NC(=O)CSc3ccncc3)[C@H]2SC1 here?
A: 9.14% (inactive)

Q: For CC(=O)OC[C@H]1O[C@@H](n2ncc(=O)[nH]c2=O)[C@H](OC(C)=O)[C@@H]1OC(C)=O, which Potency is on record?
A: 23.7 µM (active)

Q: Which “activity change, negative = cytotoxic” value does the source give for C/C=C/c1ccc(O)c(OC)c1 here?
A: 11.3% (inactive)

Q: Which “activity change, negative = cytotoxic” value does the source give for CCCCNc1ccc(C(=O)OCCOCCOCCOCCOCCOCCOCCOCCOCCOC)cc1 here?
A: -16% (inactive)

Q: For CN(C)CCN1C(=O)c2ccccc2N(C)c2ccccc21, which “activity change, negative = cytotoxic” value is on record?
A: -9.61% (inactive)

Q: Which “activity change, negative = cytotoxic” value does the source give for c1ccc(-c2nc[nH]c2-c2ccccc2)cc1 here?
A: 19.2% (inactive)

Q: With CCCCCCCCCCCCCCCCO as the compound, how does the “activity change, negative = cytotoxic” value read?
A: 10.9% (inactive)

Q: For CC1=C(C(=O)O)N2C(=O)[C@@H](NC(=O)[C@H](N)c3ccccc3)[C@H]2SC1, which “activity change, negative = cytotoxic” value is on record?
A: 8.68% (inactive)

Q: For NS(=O)(=O)Cc1noc2ccccc12, which “activity change, negative = cytotoxic” value is on record?
A: 16.9% (inactive)

Q: Which “activity change, negative = cytotoxic” value does the source give for O=C(CCCN1CC=C(n2c(=O)[nH]c3ccccc32)CC1)c1ccc(F)cc1 here?
A: -7.54% (inactive)

Q: Which “activity change, negative = cytotoxic” value does the source give for CC(=O)OCC(=O)[C@H]1CC[C@H]2[C@@H]3CCC4=CC(=O)CC[C@]4(C)[C@H]3CC[C@]12C here?
A: -2.8% (inactive)

Q: With COc1cc(C)nc(-n2nc(C)cc2OC)n1 as the compound, how does the “activity change, negative = cytotoxic” value read?
A: 18.3% (inactive)

Q: For CC(=O)Nc1ncc([N+](=O)[O-])s1, which “activity change, negative = cytotoxic” value is on record?
A: 41.6% (inactive)

Q: For Cc1cccc(C)c1NC(=O)CN1CCCCCC1, which “activity change, negative = cytotoxic” value is on record?
A: 4.53% (inactive)

Q: With O=C(NCCc1c[nH]c2ccccc12)c1cccnc1 as the compound, how does the “activity change, negative = cytotoxic” value read?
A: 36.1% (inactive)

Q: Which “activity change, negative = cytotoxic” value does the source give for CC1(C)OC[C@@H]2O[C@@]3(C(=O)O)OC(C)(C)O[C@H]3[C@@H]2O1 here?
A: 18.3% (inactive)

Q: With CCc1cc(Cl)c(OC)c(C(=O)NC[C@@H]2CCCN2CC)c1O as the compound, how does the “activity change, negative = cytotoxic” value read?
A: -4.88% (inactive)

Q: For Nc1nc(Cl)nc2c1ncn2[C@@H]1O[C@H](CO)[C@@H](O)[C@@H]1F, which Potency is on record?
A: 0.211 µM (active)

Q: Which “activity change, negative = cytotoxic” value does the source give for OC[C@H]1O[C@@H](Oc2ccc(O)cc2)[C@H](O)[C@@H](O)[C@@H]1O here?
A: 2.78% (inactive)

Q: With CCOc1ccccc1C(N)=O as the compound, how does the “activity change, negative = cytotoxic” value read?
A: 5.57% (inactive)

Q: Which “activity change, negative = cytotoxic” value does the source give for Cc1c(-c2ccccc2)oc2c(C(=O)OCCN3CCCCC3)cccc2c1=O here?
A: -2.27% (inactive)

Q: Which “activity change, negative = cytotoxic” value does the source give for C#C[C@]1(O)CC[C@H]2[C@@H]3[C@H](C)CC4=C(CCC(=O)C4)[C@H]3CC[C@@]21C here?
A: 5.72% (inactive)

Q: With CCOc1ccc(NC(C)=O)cc1 as the compound, how does the “activity change, negative = cytotoxic” value read?
A: -13.2% (inactive)

Q: For NS(=O)(=O)c1cc(C(=O)O)cc(N2CCCC2)c1Oc1ccccc1, which “activity change, negative = cytotoxic” value is on record?
A: -0.632% (inactive)

Q: For CN(C)C(=O)Nc1ccc(Cl)c(Cl)c1, which “activity change, negative = cytotoxic” value is on record?
A: 5.08% (inactive)

Q: For Cc1cccc(C)c1NC(=O)c1ccccc1C(=O)O, which “activity change, negative = cytotoxic” value is on record?
A: 16.4% (inactive)

Q: With CCCCCCCCCCCCSCCOCCO as the compound, how does the “activity change, negative = cytotoxic” value read?
A: 1.54% (inactive)

Q: For OCc1ccccn1, which “activity change, negative = cytotoxic” value is on record?
A: 7.32% (inactive)

Q: Which “activity change, negative = cytotoxic” value does the source give for CC(CNC1CCCCC1)OC(=O)c1ccccc1 (stereo not given) here?
A: -9.12% (inactive)

Q: With N=C(N)N1CCc2ccccc2C1 as the compound, how does the activity change, negative = cytotoxic read?
A: 5.74% [at 4.84 µM] (inactive)

Q: Which “activity change, negative = cytotoxic” value does the source give for N#C/C(=C1\SCC(c2ccccc2Cl)S1)n1ccnc1 (stereo not given) here?
A: 1.02% (inactive)

Q: Which “activity change, negative = cytotoxic” value does the source give for COc1cc([C@H]2Oc3cc([C@H]4Oc5cc(O)cc(O)c5C(=O)[C@@H]4O)ccc3O[C@@H]2CO)ccc1O here?
A: 28.9% (inactive)

Q: Which “activity change, negative = cytotoxic” value does the source give for CC(C)CCCC(C)N (stereo not given) here?
A: 13.4% (inactive)

Q: Which “activity change, negative = cytotoxic” value does the source give for CN1CCC(OC(c2ccccc2)c2ccccc2)CC1 here?
A: 8.69% (inactive)

Q: Which “activity change, negative = cytotoxic” value does the source give for O=[N+]([O-])c1cccc(S(=O)(=O)NCCNS(=O)(=O)c2cccc([N+](=O)[O-])c2)c1 here?
A: 30.9% (inactive)

Q: With O=C(O)CCc1nc2ccccc2[nH]1 as the compound, how does the “activity change, negative = cytotoxic” value read?
A: -7.76% (inactive)
